# Compound activity (PubChem BioAssay)
# ERAP1 HTS inh = human ERAP1 aminopeptidase inhibitors, primary screen, biochemical, single point, plate reader. Endoplasmic reticulum aminopeptidase 1 (Homo sapiens), Q9NZ08. actives 0.15% (n = 340,000). recombinant ERAP1, Leu-AMC fluorescence, 60 min. inhibition, % at 10.7 µM;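 active means mean replicate inhibition of at least 30%, or all replicates individually reaching that 30% level; inactive means mean below 30% and not every replicate reaching it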;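 further: 0% = neutral control wells and 100% = L-leucinethiol positive control wells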
# Casp6 inh = human caspase-6 inhibitors, primary screen, biochemical, VEID-R110 fluorescence, single point, set 2 | P55212 | purified caspase-6, Z-VEID-R110 cleavage fluorescence | inhibition, % at 12.5 µM | actives 0.53% (n = 350,000);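 active means mean inhibition across replicates at least about 35%, with every replicate also reaching that limit, limit read from the data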;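 further: 0% = median of neutral control wells and 100% = no fluorescence left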
# SIRT5 inh = SIRT5 desuccinylase inhibitors, primary screen, biochemical, fluorescence imaging, single point, set 5; AID 652115, 2013; NAD-dependent protein deacylase sirtuin-5, mitochondrial (Homo sapiens), Q9NXA8; Purified SirT5, succinyl-peptide AMC, trypsin-coupled fluorescence; inhibition, % at 15 µM; actives 1.1% (n = 330,000); in the data active means inhibition above about 15%
# Target sequence (Q9NXA8 whole entry, looked up): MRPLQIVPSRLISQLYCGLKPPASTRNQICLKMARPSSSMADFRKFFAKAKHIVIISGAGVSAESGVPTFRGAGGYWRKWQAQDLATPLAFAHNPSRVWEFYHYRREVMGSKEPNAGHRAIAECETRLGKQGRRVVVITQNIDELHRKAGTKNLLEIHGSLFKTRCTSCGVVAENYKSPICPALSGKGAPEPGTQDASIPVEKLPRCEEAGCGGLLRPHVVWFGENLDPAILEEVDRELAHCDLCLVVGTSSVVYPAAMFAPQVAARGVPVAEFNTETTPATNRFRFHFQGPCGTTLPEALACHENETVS
# FGF22 binding = binders of human FGF22 protein, primary screen, FGF22 synaptogenesis inhibitor project, biophysical, thermal shift, single point | Fibroblast growth factor 22 (Homo sapiens), Q9HCT0 | AID 651658, 2012 | recombinant FGF22 thermal shift, SYPRO orange fluorescence; percent of sucrose octasulfate shift, DMSO zero | actives 1.5% (n = 340,000) | activity (Tm shift, normalised), % at 9.99 µM;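 active means mean Tm shift, scaled 0 neutral to 100 positive control, at about 1.3% or above, every replicate too, limit read from the data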
# Target sequence (Q9HCT0 whole entry, looked up): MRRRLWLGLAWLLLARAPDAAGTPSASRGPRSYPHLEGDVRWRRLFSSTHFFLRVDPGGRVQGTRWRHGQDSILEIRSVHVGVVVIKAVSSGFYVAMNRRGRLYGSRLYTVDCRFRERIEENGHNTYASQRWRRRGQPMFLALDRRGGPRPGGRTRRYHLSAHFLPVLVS
# The depositor's hits bear a star; x = no result given; ! = not active in a repeat. Sampled rows, rich in hits. Any-hit rate of the full collection: about 3.1%.
SMILES,ERAP1 HTS inh,Casp6 inh,SIRT5 inh,FGF22 binding
C[C@H](CO)N1C[C@H](C)[C@H](CN(C)Cc2ccncc2)OCCCC[C@H](C)Oc2ccc(NC(=O)Nc3ccc(F)cc3)cc2C1=O,x,x,x,0
COc1ccccc1CN1C[C@@H]2C[C@@H](c3ccccc3OC)N3CCC[C@@]23C1=O,-6,0,5,0
CCOC(=O)C1=C(C)N=c2sc(=Cc3ccc(OCC(=O)O)cc3)c(=O)n2C1c1ccc(Cl)cc1 (stereo not given),0,22,21*,1
CC(C)NC(=O)Nc1ccc2c(c1)C(=O)N([C@H](C)CO)C[C@@H](C)[C@@H](CN(C)C(=O)NC1CCCCC1)OCCCC[C@H](C)O2,0,1,2,0
CC(C)[C@@H](C)NC(=O)N(C)C[C@H]1OCc2ccccc2-c2c(n(C)c3ccccc23)C(=O)N([C@H](C)CO)C[C@H]1C,3,1,-4,0
CN(Cc1cc(=O)n2ccsc2n1)C1CCCCC1,1,5,1,0
CCc1nc2ccccc2c(C(=O)NCc2ccccc2)c1C,3,2,-4,43*
C[C@H](CO)N1C[C@H](C)[C@@H](CN(C)S(=O)(=O)c2ccc(F)cc2)Oc2c(NS(=O)(=O)c3ccc(Cl)cc3)cccc2C1=O,x,x,x,0
CC(=O)OCC(=O)N1N=C(c2ccc3ccccc3c2)CC1c1ccccc1 (stereo not given),-7,3,2,0
CCC(=O)Nc1ccc2c(c1)C(=O)N(C)[C@@H]1CC[C@H](CC(=O)NCCc3ccccc3)O[C@H]1CO2,-2,-2,-2,0
Cc1ccc(S(=O)(=O)Nc2ccc3c(c2)C(=O)N([C@H](C)CO)C[C@H](C)[C@H](CN(C)S(=O)(=O)c2ccc(F)cc2)OCCCC[C@H](C)O3)cc1,-11,2,17*,0
COCC#Cc1ccc2c(c1)O[C@@H](CN(C)S(=O)(=O)c1cccc(F)c1)[C@@H](C)CN([C@H](C)CO)S2(=O)=O,2,0,19*!,0
COC(=O)C1=C(C)N(Cc2cccc(C(F)(F)F)c2)C(=NCc2ccc(C(F)(F)F)cc2)NC1c1ccccc1C(F)(F)F (stereo not given),1,-3,0,0
C[C@H](CO)N1C[C@H](C)[C@@H](CN(C)Cc2ccc(-c3ccccc3)cc2)Oc2ccc(NC(=O)Nc3ccccc3)cc2C1=O,-3,0,4,0
CC(=O)N1CCN(c2ccc(N)cc2)CC1,-2,36*,1,0
Cc1ccc(S(=O)(=O)Nc2ccc3c(c2)C(=O)N([C@H](C)CO)C[C@@H](C)[C@H](CN(C)C(=O)Nc2cccc4ccccc24)OCCCC[C@@H](C)O3)cc1,0,-2,-1,0
COc1cccc(CN(C)C[C@@H]2OCc3ccccc3-c3c(n(C)c4ccccc34)C(=O)N([C@H](C)CO)C[C@H]2C)c1,0,0,29*,0
Nc1cc([N+](=O)[O-])ccc1N1C(=O)CCCC1=O,2,40*,-1,0
CCCCCNCC(=O)Nc1cc(C(F)(F)F)ccc1OCCOC,1,-2,-5,44*
C[C@]12c3[nH]c4ccccc4c3CCN1C(=O)C(CC(=O)NCc1cccc(C(F)(F)F)c1)C[C@@H]2C(=O)N1CCOCC1 (stereo not given in full),0,4,2,0
CCN1C(=O)N[C@@H](c2cccc(C(F)(F)F)c2)C(C(=O)OC)=C1C,x,1,x,0
Cc1ccc(CN2CC(=O)N3[C@@H](CO)[C@H](c4ccc(-c5ccccc5F)cc4)[C@@H]3C2)cc1,1,0,15*,x
Cc1cc(=O)oc2cc(OC(=O)c3cncc(Br)c3)ccc12,0,-6,-20,44*
O=C(CSc1nnc2ccccn12)c1ccc(Cl)cc1,0,1,0,43*
Cc1noc(C)c1C(=O)OCC(=O)Nc1cccc(S(N)(=O)=O)c1,-4,4,1,43*
SMILES,ERAP1 HTS inh,Casp6 inh,SIRT5 inh,FGF22 binding
COc1ccccc1/C=C/c1nc(S(=O)(=O)c2ccccc2)c(N2CCC(C(N)=O)CC2)o1,1,-3,17*,0
CC(=O)Nc1ccc(S(=O)(=O)N(C)CC(=O)N/N=C/c2ccc(C(=O)O)cc2)cc1,-7,1,-1,0
C[C@@H]1CN([C@@H](C)CO)C(=O)c2cc(C#CC3CCCCC3)cnc2O[C@@H]1CN(C)S(=O)(=O)c1ccccc1,-2,-2,16*,-1
COc1ccc(C2/C=C\CN(C(=O)c3ccccc3)[C@H](Cc3ccccc3)C(=O)N2Cc2ccc(F)cc2)cc1 (stereo not given in full),0,-5,-2,44*
C[C@@H]1CN([C@H](C)CO)C(=O)CCCn2cc(nn2)CO[C@@H]1CN(C)C(=O)Nc1ccc(N2CCCCC2)cc1,4,2,-2,0
O=C(CCCC(=O)Nc1cccc(Br)c1)N/N=C/c1cc([N+](=O)[O-])ccc1O,2,-3,0,0
COc1ccc(/C=C2\SC(=S)N(CCCC(=O)Nc3cccc(C(=O)O)c3)C2=O)cc1OC,-18,1,9,x
O=C(N/N=C/c1oc(O)c2ccccc12)c1ccccc1O,-4,37*,x,1
COc1cccc(C2(O)CC(C(F)(F)F)=NN2C(=O)c2ccccn2)c1 (stereo not given),1,-1,12,43*
CS(=O)(=O)N(CC(=O)NCC1CCCO1)c1cccc(Cl)c1 (stereo not given),0,-1,-4,44*
Nc1c2c(=O)[nH]c(O)cc2nn1-c1ccccc1,1,40*,-1,0
O=C1Nc2ccccc2/C1=N\N=C\c1ccc(O)c(O)c1,x,36*,0,-1
CCCCC(=O)Nc1ccc(C(=O)NCCc2ccc(S(N)(=O)=O)cc2)cc1,-6,-4,-4,43*
Cc1noc(C)c1S(=O)(=O)Nc1ccc2c(c1)C(=O)N([C@H](C)CO)C[C@H](C)[C@H](CN(C)S(=O)(=O)c1ccccc1)OCCCC[C@H](C)O2,3,1,2,0
C[C@H]1CN([C@@H](C)CO)C(=O)c2cc(NC(=O)C3CCCCC3)ccc2O[C@H]1CN(C)Cc1ccc(-c2ccccc2)cc1,0,2,40*!,0
O=C(C[C@@H]1C[C@H]2c3cc(NC(=O)c4cccnc4)ccc3O[C@H]2[C@H](CO)O1)NCc1ccccn1,-2,-4,-1,-1
O=C(Nc1ccc2ccccc2c1)c1cccc([N+](=O)[O-])c1,6,2,-6,0
CC(C)CN1CCN(Cc2ccc3ncccc3c2)CC1CCO (stereo not given),0,-3,-3,44*
CN1C(=O)c2cc(NS(C)(=O)=O)ccc2OC[C@@H]2O[C@H](CC(=O)NCc3ccc(-c4ccccc4)cc3)CC[C@@H]21,3,2,1,0
COc1ccccc1OCCOc1ccc(/C=C2\C(=N)N3N=C(S(C)(=O)=O)SC3=NC2=O)cc1,4,1,7,2.1*
C[C@@H]1CN([C@@H](C)CO)C(=O)c2cc(-c3cccc(F)c3)cnc2O[C@@H]1CN(C)C(=O)c1cnccn1,-1,1,-2,0
CC(=O)N(C)C[C@H]1Oc2ncc(/C=C/c3ccccc3)cc2C(=O)N([C@H](C)CO)C[C@@H]1C,1,1,-14,0
Cc1csc(Nc2ccccc2)[n+]1-c1ccccc1,-1,-1,-6,43*
O=C(CCl)Nc1ccccc1C(=O)NCc1ccccc1,1,11,-6,43*
NS(=O)(=O)c1ccc(N/C=C\C(=O)c2ccncc2)cc1,4,0,1,43*
CN(c1cccc(NC(=O)CN(c2cccc(F)c2)S(C)(=O)=O)c1)S(C)(=O)=O,3,-1,1,43*
O=c1c(OC2OC(CO)C(O)C(O)C2O)c(-c2ccc(O)c(O)c2)oc2cc(O)cc(O)c12 (stereo not given),56*,16,x,0
C[C@@H]1CN([C@H](C)CO)C(=O)c2cc(NC(=O)c3ccncc3)ccc2O[C@@H](C)CCCCO[C@H]1CN(C)C,-1,-6,-1,0
